The text below walks through data of PubChem BioAssay (EPA / NIEHS).

Each structure is given as a SMILES string. The source made the active and inactive calls. Rule for the calls: active = hit-call score of the fitted dose curve at least 0.9, where 1 is the maximum; inactive = score below 0.9.

This assay can be described thus: APR_HepG2_NuclearSize_1hr: Apredica 1-hour HepG2 Assay for Nuclear Size (AID 2282670). The settings on record: high-content imaging, actives raise or lower the signal. The protocol: APR_HepG2_1hr is a cell-based, multiplexed-readout assay that uses HepG2, a human liver cell line, with measurements taken at 1 hour after chemical dosing in a 384-well plate.APR_HepG2_NuclearSize_1hr is one of 10 assay component(s) measured or calculated from the APR_HepG2_1hr assay. It is designed to make measurements of cell phenotype, a form of morphology reporter, as detected with fluorescence intensity signals by HCS Fluorescent Imaging technology.Data from the assay component APR_HepG2_NuclearSize_1hr was analyzed into 1 assay endpoint. This assay endpoint, APR_HepG2_NuclearSize_1hr, was analyzed with bidirectional fitting relative to DMSO as the negative control and baseline of activity. Using a type of morphology reporter, measures of all nuclear dna for gain or loss-of-signal activity can be used to understand the signaling at the nuclear-level. Furthermore, this assay endpoint can be referred to as a primary readout, because this assay has produced multiple assay endpoints where this one serves a signaling function. To generalize the intended target to other relatable targets, this assay endpoint is annotated to the cell morphology intended target family, where the subfamily is organelle conformation.
Cells were treated with dimethyl sulfoxide (DMSO) as a solvent control at a final concentration of 0.5% v/v or with compounds in DMSO with a resulting final DMSO concentration of 0.5% v/v. Compound treatment was done at concentrations of 0.39, 0.78, 1.56, 3.12, 6.24, 12.5, 25, 50, 100, and 200 uM in duplicate on each plate. Cells were treated with compounds for 1, 24, or 72 hr. Carbonyl […] m-chloro-phenylhydrazone (CCCP) and taxol were used as positive controls for mitochondrial function and cytoskeletal stability, respectively; DMSO served as the negative control for this experiment. Cells were fixed by the direct addition of 50 uL formaldehyde in Hank's Balanced Salt Solution (HBSS) to a final concentration of 3.7%. After incubation in the fixation medium for 30 min at room temperature (293-298 K), cells were rinsed twice with HBSS and treated with cell permeabilization buffer (16 uL of 0.5% Triton X-100) for 10 min at room temperature (293-298 K) before labeling. For mitochondrial membrane potential and mitochondrial measurements, pre-fixed cells were incubated with 50 uL of MitoTracker Red CMXRos (Invitrogen) at a concentration of 250 nM for 30 min before fixation. In the remaining cases, post-fixed cells were labeled by incubation with a multiplexed mixture of primary antibodies in HBSS for 60 min at room temperature (293-298 K) to detect immunoreactivity of c-Jun (1:500), phospho-histone H3 (1:100), phospho-histone H2A.x (1:200), p53 (1:400), alpha-tubulin (1:200) and Hoechst 33342 (2 ug/mL). Cells were labeled for multiplexed imaging on two separate plates: a) Hoechst 33342, MitoTracker Red, phospho-histone H3, and alpha-tubulin, and b) Hoechst 33342, phospho-histone H2A.x, and c-Jun. A final rinse with HBSS (50 uL) was performed before analysis. The primary and secondary antibodies for the proteins were phospho-histone H3 (rabbit anti-phospho-histone H3 and FITC-donkey anti-rabbit IgG), phospho-histone H2A.x (mouse anti-phospho-histone H2A.x and FITC-donkey anti-mouse IgG), c-Jun (rabbit anti-phospho-c-Jun and Cy3-donkey anti-rabbit IgG), p53 (sheep anti-p53 and Cy5-donkey anti-sheep IgG), alpha-tubulin (mouse anti-alpha-tubulin and Cy5-donkey anti-mouse IgG). These antibodies are available as the CellCiphr HepG2 assay kit (Millipore).Digital images of each well were captured using a Cellomics ArrayScan VTI (Thermo Scientific Cellomics) (0.8 NA objective, 0.63x optical coupler, and XF-93 filter set) at 20x magnification. The images were acquired using the autofocus feature of the ArrayScan instrument, which entails the following steps. First, the camera focuses on channel 1 (Hoechst 33342), where nuclei are identified. Second, a Z offset of 1 um is used for capturing mitochondria (MitoTracker Red). […]
As to `Nc1c(Cl)cc([N+](=O)[O-])cc1Cl`, the outcome was inactive.
The same measure for `CSc1nnc(C(C)(C)C)c(=O)n1N`: “inactive”; for `CC(COc1ccc(Oc2ccccc2)cc1)Oc1ccccn1` (stereo not given): “inactive”.
Regarding `CC(C1CC1)C(O)(Cn1cncn1)c1ccc(Cl)cc1` (stereo not given), the result was inactive.
As for `S=C1NCCN1`, the entry is “inactive”.
Regarding `Cc1cc(C2CC2)nc(Nc2ccccc2)n1`, the result was inactive.
As for `CCCCOC(=O)[C@@H](C)Oc1ccc(Oc2ccc(C#N)cc2F)cc1`, the entry is “inactive”; as for `CON=C(C(=O)OC)c1ccccc1CON=C(C)c1cccc(C(F)(F)F)c1`, “inactive”.
The same measure for `CNC(=O)Oc1cccc2c1OC(C)(C)O2`: “inactive”; for `C#CCC1=C(C)C(OC(=O)C2C(C=C(C)C)C2(C)C)CC1=O` (stereo not given): “inactive”.
The same measure for `CCc1cnc(C2=NC(C)(C(C)C)C(=O)N2)c(C(=O)O)c1` (stereo not given): “inactive”.
For `CSc1nc(NC(C)C)nc(NC(C)C)n1`, the outcome was inactive.
The same measure for `O=[N+]([O-])c1cc(C(F)(F)F)c(Cl)c([N+](=O)[O-])c1Nc1ncc(C(F)(F)F)cc1Cl`: “inactive”; for `CCCSP(=O)(OCC)Oc1ccc(Br)cc1Cl` (stereo not given): “inactive”; for `C[N+]1(C)CCCCC1`: “inactive”.
The same measure for `CC[C@H](C)[C@H]1O[C@]2(C=C[C@@H]1C)C[C@@H]1C[C@@H](C/C=C(\C)[C@@H](O[C@H]3C[C@H](OC)[C@@H](O[C@H]4C[C@H](OC)[C@@H](NC)[C@H](C)O4)[C@H](C)O3)[C@@H](C)/C=C/C=C3\CO[C@@H]4[C@H](O)C(C)=C[C@@H](C(=O)O1)[C@]34O)O2`: “inactive”; for `CCc1cccc(CC)c1N(COC)C(=O)CCl`: “inactive”; for `CC(C)=CC1C(C(=O)OCN2C(=O)C3=C(CCCC3)C2=O)C1(C)C` (stereo not given): “inactive”.
For `FC(F)C(F)(F)OCC(Cn1cncn1)c1ccc(Cl)cc1Cl` (stereo not given), the result was inactive.
The same measure for `CN(C)NC(=O)CCC(=O)O`: “inactive”; for `C[Si](Cn1cncn1)(c1ccc(F)cc1)c1ccc(F)cc1`: “inactive”.
As for `COc1ccc(C(=CC(=O)N2CCOCC2)c2ccc(Cl)cc2)cc1OC`, the entry is “inactive”.
As for `CCOP(=S)(OCC)Oc1ccc2c(C)c(Cl)c(=O)oc2c1`, the entry is “inactive”.
Take `CC1(C(=O)Nc2ccc(O)c(Cl)c2Cl)CCCCC1`: the compound was called inactive.
As for `Cc1ccn2nc(S(=O)(=O)Nc3c(F)cccc3F)nc2n1`, the entry is “inactive”; as for `CCCCSP(=O)(SCCCC)SCCCC`, “inactive”.
The same measure for `CC(C)N(C(=O)SCC(Cl)=C(Cl)Cl)C(C)C`: “inactive”.
`COP(=O)(OC)C(O)C(Cl)(Cl)Cl` (stereo not given): the result was inactive.
The same measure for `CCC(=NOC/C=C/Cl)C1=C(O)CC(C2CCOCC2)CC1=O` (stereo not given): “inactive”.
The same measure for `COc1cc(OC)nc(Sc2cccc(Cl)c2C(=O)O)n1`: “inactive”.
As for `CCC(=O)Nc1ccc(Cl)c(Cl)c1`, the entry is “inactive”; as for `CCc1cccc(C)c1N(C(=O)CCl)C(C)COC` (stereo not given), “inactive”; as for `CSC1=N[C@@](C)(c2ccccc2)C(=O)N1Nc1ccccc1`, “inactive”.
For `CCC(CC)Nc1c([N+](=O)[O-])cc(C)c(C)c1[N+](=O)[O-]`, the compound was called inactive.
As for `O=c1ccc(=O)[nH][nH]1`, the entry is “inactive”.
As for `CCOP(=O)(OCC)Oc1cc(C)nc(C(C)C)n1`, the entry is “inactive”.
Turning to `COP(=O)(OC)OC(Br)C(Cl)(Cl)Br` (stereo not given), the call was inactive.
As for `CN(C)[C@@H]1C(=O)C(C(N)=O)=C(O)[C@@]2(O)C(=O)C3=C(O)c4c(O)cccc4[C@@](C)(O)[C@H]3[C@H](O)[C@@H]12`, the result was inactive.
As for `CNC(=O)ON=C(SC)C(=O)N(C)C`, the entry is “inactive”; as for `CCOP(=O)(SC(C)CC)N1CCSC1=O` (stereo not given), “inactive”.
